Source: PubChem BioAssay (NCI)
Compounds without any hit were thinned out: in the full panel of roughly 83,000, 20% have a hit.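 Compound tested at a single concentration for 48 hours in 96-well plates; a percent growth value below 10 was scored as active.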 A number with no mark means an inactive call. Calls of active or inactive are those of the source.

System: HL-60(TB) leukemia
Test: NCI-60 one-dose screen, 48 h (100 = growth as untreated, 0 = no growth, -100 = all killed)
Details: 10 µM unless noted

| SMILES | growth |
| --- | --- |
| Cc1cccc2c(=O)c3c(sc12)c(NCCNCCO)nc1ccccc13 | -58.4% (active) |
| COc1cc(-c2ccc(NC(=O)NC3CC3)c(OC)c2)ccc1NC(=O)NC1CC1 | 43.6% |
| COc1cc2cc(Oc3ccc(NC(=O)Nc4ccc(Cl)c(C(F)(F)F)c4)cc3)c(C)nc2cc1OC | -40.6% (active) |
| CCOC(=O)c1c(NC(=O)c2ccccc2)sc2c(O)c(CN(CC)CC)ccc12 | 0.395% (active) |
| Cc1[nH]n(-c2ccccc2)c2nc3nncc3c(-c3ccc(Cl)cc3)c12 | 110% |
| N#Cc1c(NC(=O)c2cccs2)[n+]([O-])c2cc(C(F)(F)F)ccc2[n+]1[O-] | 89% |
| CC(C)(C)OC(=O)CN1CCc2c(sc3ncnc(N/N=C/c4cccc5ccccc45)c23)C1 | -9.67% (active) |
| COc1ccc(-c2c(-c3ccccc3)noc2N)cc1OC | 95.2% |
| CC/C=C\C[C@H](F)C/C=C1/C(=O)C=C[C@@H]1C/C=C\CCCC(=O)OC | -33.1% (active) |
| COc1cc(C2C(C(=O)OCc3ccccc3)=C(C)NC(C)=C2C(=O)OCc2ccccc2)cc(OC)c1OC | 5.01% (active) |
| CC(=O)NCc1cc(C)c(C)cc1C | 99.2% |
| CCOc1ccc(C(C)=O)cc1NC(=O)c1cccc(-c2nnn(CC)n2)c1 | 7.31% (active) |
| COc1cc2oc(-c3ccc(NC(=O)c4ccccc4)cc3)cc(=O)c2c(OC)c1OC | 100% |
| COc1ccc(Nc2ncccc2NC(=O)c2cn(Cc3cccc(Oc4ccccc4)c3)nn2)cc1OC | 55.8% |
| COc1ccc(-c2cc(=O)n(-c3nc4ccccc4[nH]3)[nH]2)cc1OC | 35.4% |
| CNc1ccc(Br)cc1-c1n[nH]c(=O)[nH]c1=O | 104% |
| O=C1/C(=C/c2ccc([N+](=O)[O-])s2)Oc2ccccc21 | -7.99% (active) |
| COc1ccc(N=Nc2cc(OC)c(OC)c(OC)c2)cc1 | 42.4% |
| O=C1c2ccccc2NC(n2sc3ccccc3c2=O)N1c1ccccc1 (stereo unspecified) | 87.9% |
| O=C(CNC(=O)c1cccc2ccccc12)Nc1ccccc1Oc1ccc(O)cc1 | -13.9% [5 µM] (active) |
| CN(C)c1ccc(N=Nc2ccc3ccccc3c2)cc1 | 61.6% |

| SMILES | growth |
| --- | --- |
| CN(C(=O)NCc1cccc(F)c1Cl)[C@H](COC(=O)Nc1cc2ccccc2cn1)CC(O)CO (stereo partly specified) | 90.5% |
| Clc1ccc(-c2nc(-c3cccs3)cn3ccnc23)cc1 | 98.8% |
| CC1(C)OC2OC3C(CN)OC(c4ccccc4)OC3C2O1 (stereo unspecified) | 49.3% |
| CCOC(=O)c1c(C)oc2ncnc(N3CCN(C(=O)COc4ccc(SC)cc4)CC3)c12 | 97.2% |
| CC1(O)CCC2CC3OC3(C)CCC3OC3(C)CCC1C2(C)C (stereo unspecified) | 120% |
| CC[n+]1ccc2c(c1)C(=O)c1nccc3c1c-2nc1ccccc13 | -31.8% (active) |
| O=C(Cn1nc(-c2cccc3ccccc23)ccc1=O)NCc1cccc(Cl)c1 | 22.3% [50 µM] |
| COc1cc(C=O)ccc1Oc1ccc([N+](=O)[O-])cc1[N+](=O)[O-] | 95.1% |
| C#CCn1c(-c2cc(OC)c(OC)cc2Br)nc(-c2ccccc2)c1-c1ccccc1 | 24.5% |
| COc1cc2ncn3c(=O)c4c5c(sc4nc3c2cc1OC)CCCCC5 | 100% |
| O=C(Cc1ccc(F)c(F)c1)Nc1cc(C2(C(F)(F)F)CC2)nn1Cc1ccccc1 | 11.9% |
| CN(C)c1cccc2c(S(=O)(=O)N[C@H]3CC[C@H]4[C@@H]5CCc6cc(O)ccc6[C@H]5CC[C@]34C)cccc12 | -26.7% (active) |
| CC(=O)C1C(=O)C(=O)N(c2cccc([N+](=O)[O-])c2)C1=O (stereo unspecified) | 103% |
| c1nc(N2CCOCC2)c2[nH]ccc2n1 | 90.2% |
| Cc1ccc([N+](=O)[O-])c(C)n1 | 115% |
| COc1ccc(C2=CN3CC=CC3CC2=O)cc1 (stereo unspecified) | 106% |
| Cn1c2ccccc2c2ssc(=S)c21 | 43.5% |
| O=[N+]([O-])c1ccc(C2CC(c3ccccc3)=Nc3ccccc3S2)cc1 (stereo unspecified) | 36.1% |
| COC(=O)c1c2c(c[n+]([O-])c1C)C(=O)C(NCc1ccccc1)=CC2=O | -34.5% (active) |
| O=C1c2ccccc2C(=O)c2c1cc1c(c2[N+](=O)[O-])OCO1 | 7.66% (active) |
